Among the test systems are DU-145 prostate; K-562 leukemia; MALME-3M melanoma; MDA-MB-231 breast; RXF 393 renal; SF-268 CNS; SF-295 CNS; SF-539 CNS; UACC-257 melanoma; M14 melanoma; HCT-15 colon; HT29 colon; SNB-75 CNS; SNB-19 CNS; U251 CNS; PC-3 prostate; SK-MEL-5 melanoma; UACC-62 melanoma; LOX IMVI melanoma; SK-MEL-28 melanoma.
What all share (assay): NCI-60 one-dose screen, 48 h (100 = growth as untreated, 0 = no growth, -100 = all killed)
Common to all, as to conditions: 10 µM

The values below come from PubChem BioAssay (NCI).

Compounds without any hit were thinned out: in the full panel of roughly 83,000, 20% have a hit.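 Negative percent growth values reflect cell death: -40 means 40% of the cells present at the start died, and -100 means all died.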 A number with no mark means an inactive call. Activity calls are given as the source filed them. Rule for the calls: active = growth percent below 10; inactive = the rest.

On to `CCCCCCCCCCCCCCCCn1cc[n+](C)c1`, for which the growth is -100% (active) in the assay with DU-145 prostate; 72.6% with K-562 leukemia; -73.7% (active) in the assay with MALME-3M melanoma; -93.9% (active) with MDA-MB-231 breast; -66.2% (active) in the assay on RXF 393 renal; -23% (active) with SF-268 CNS. Also, the growth is -39.5% (active) in the assay with SF-295 CNS; -98.6% (active) in the assay with SF-539 CNS; -61.1% (active) in the assay with UACC-257 melanoma; -77.4% (active) in the assay with M14 melanoma; 9.85% (active) in the assay with HCT-15 colon; -100% (active) with HT29 colon. The growth in the assay on SNB-75 CNS is -98.6% (active); with SNB-19 CNS, -75.9% (active); with U251 CNS, -70% (active); with PC-3 prostate it was -69.7% (active); with SK-MEL-5 melanoma it was -95.2% (active); in the assay with UACC-62 melanoma, -94.6% (active). Further, the figures for the growth in the assay on LOX IMVI melanoma and in the assay on SK-MEL-28 melanoma were -50.4% (active) and -86.2% (active), respectively.

In the case of `CCCCCCCCCCCC(=O)NCCCN(C)C`, the growth with DU-145 prostate was 107%; with K-562 leukemia it was 59.4%; in the assay with MALME-3M melanoma it was 111%; with MDA-MB-231 breast, 79.1%; in the assay on RXF 393 renal it was 116%; in the assay on SF-268 CNS, 96.2%. Also, the growth with SF-295 CNS was 95.6%; with SF-539 CNS, 86.6%; in the assay on UACC-257 melanoma, 94.7%; with M14 melanoma, 98.1%; with HCT-15 colon it was 93.8%; in the assay on HT29 colon, 65.5%. For the same compound, the growth was 75.2% in the assay on SNB-75 CNS; 102% in the assay with SNB-19 CNS; 75% with U251 CNS; 75.5% in the assay with PC-3 prostate; 105% with SK-MEL-5 melanoma; 101% with UACC-62 melanoma. Moreover, the growth in the assay on LOX IMVI melanoma was 69%; in the assay on SK-MEL-28 melanoma it was 91.9%.

With `OC(CNC1CCCC1)Cn1c2ccccc2c2ccccc21` (stereo not given), the growth is 23% with DU-145 prostate; 3.31% (active) with K-562 leukemia; -70.8% (active) in the assay on MALME-3M melanoma; -23.9% (active) in the assay with MDA-MB-231 breast; 31.2% in the assay on RXF 393 renal; 44.8% in the assay with SF-268 CNS. The growth is -29.8% (active) with SF-295 CNS; -69.9% (active) with SF-539 CNS; -13.2% (active) in the assay on UACC-257 melanoma; -68.1% (active) with M14 melanoma; -37.6% (active) in the assay on HCT-15 colon; -0.747% (active) in the assay on HT29 colon. Further, the growth was 51.5% in the assay on SNB-75 CNS; 33.8% with SNB-19 CNS; -34.5% (active) in the assay with U251 CNS; 27% with PC-3 prostate; -61.6% (active) with SK-MEL-5 melanoma; -50.9% (active) in the assay on UACC-62 melanoma. The growth is -75.9% (active) with LOX IMVI melanoma and -60% (active) in the assay on SK-MEL-28 melanoma.

`Cc1ccc(/C=C2\CN(Cc3cn(CCNc4ccnc5cc(Cl)ccc45)nn3)C/C(=C\c3ccc(C)cc3)C2=O)cc1`: the growth was -98.5% (active) with DU-145 prostate; -14.7% (active) in the assay with K-562 leukemia; -14.9% (active) with MALME-3M melanoma; -27.6% (active) with MDA-MB-231 breast; -89% (active) in the assay on RXF 393 renal; -70.7% (active) in the assay on SF-268 CNS. In addition, the growth is -58.8% (active) with SF-295 CNS; -51.9% (active) in the assay on SF-539 CNS; -41.1% (active) in the assay with UACC-257 melanoma; -41.7% (active) in the assay on M14 melanoma; -29.4% (active) with HCT-15 colon; -45.1% (active) with HT29 colon. Also, the growth is 18.1% in the assay on SNB-75 CNS; -29.8% (active) in the assay with SNB-19 CNS; -73.7% (active) with U251 CNS; -32.4% (active) in the assay on PC-3 prostate; -90.5% (active) in the assay with SK-MEL-5 melanoma; -58.4% (active) in the assay on UACC-62 melanoma. The growth in the assay with LOX IMVI melanoma was -82.9% (active); in the assay on SK-MEL-28 melanoma it was -83.5% (active).

In the case of `COc1cc(-c2c(C#N)c(N)n3c(nc4ccccc43)c2C#N)cc(Br)c1OC`, the growth in the assay on DU-145 prostate is 39.1%; in the assay with K-562 leukemia, 54.6%; with MALME-3M melanoma it was 7.41% (active); in the assay with MDA-MB-231 breast, 12.6%; in the assay with RXF 393 renal it was -9.32% (active); with SF-268 CNS, 64%. Besides, the growth in the assay with SF-295 CNS was 66%; in the assay on SF-539 CNS it was 41.2%; in the assay on UACC-257 melanoma, 54%; with M14 melanoma, 76%; in the assay on HCT-15 colon, 63.9%; in the assay on HT29 colon, 32.1%. Besides, the growth is -8.28% (active) with SNB-75 CNS; 57.4% in the assay on SNB-19 CNS; 25.3% in the assay on U251 CNS; 37.2% in the assay on PC-3 prostate; 35.8% in the assay with SK-MEL-5 melanoma; 55.2% in the assay on UACC-62 melanoma. For the same compound, the growth with LOX IMVI melanoma was 52.9%; in the assay on SK-MEL-28 melanoma, 57.5%.

In the case of `CCNC(=S)NN`, the growth is 97.9% in the assay on DU-145 prostate; 43.9% in the assay with K-562 leukemia; 70.4% in the assay on MALME-3M melanoma; 90.5% in the assay on MDA-MB-231 breast; 100% with RXF 393 renal; 103% in the assay with SF-268 CNS. Besides, the growth with SF-295 CNS is 89.4%; in the assay on SF-539 CNS, 100%; with UACC-257 melanoma it was 56.8%; in the assay on M14 melanoma, 87.2%; in the assay with HCT-15 colon, 86.1%; in the assay with HT29 colon, 56.2%. For the same compound, the growth in the assay with SNB-75 CNS was 77%; with SNB-19 CNS it was 97.2%; with U251 CNS it was 87.2%; in the assay with PC-3 prostate it was 60.7%; in the assay on SK-MEL-5 melanoma, 102%; in the assay with UACC-62 melanoma, 99.2%. Moreover, the figures for the growth with LOX IMVI melanoma and in the assay on SK-MEL-28 melanoma were 96.8% and 107%, respectively.

Turning to `CC(=O)Nc1ccc(Sc2ccc(NC(C)=O)cc2)cc1`, the growth with DU-145 prostate was 102%; in the assay on K-562 leukemia it was 96.2%; with MALME-3M melanoma it was 102%; in the assay with MDA-MB-231 breast, 100%; in the assay on RXF 393 renal, 109%; with SF-268 CNS, 102%. Also, the growth in the assay with SF-295 CNS was 102%; in the assay with SF-539 CNS, 92%; in the assay with UACC-257 melanoma, 94.4%; with M14 melanoma, 98.2%; with HCT-15 colon, 98.9%; with HT29 colon, 91.2%. For the same compound, the growth is 84.1% with SNB-75 CNS; 106% in the assay with SNB-19 CNS; 95.9% with U251 CNS; 65.5% in the assay on PC-3 prostate; 105% with SK-MEL-5 melanoma; 96.5% with UACC-62 melanoma. Besides, the growth in the assay with LOX IMVI melanoma was 96.3%; in the assay on SK-MEL-28 melanoma, 102%.
